The source of these data is PubChem BioAssay.

The source made the active and inactive calls.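 The calls were made as follows, unless noted: active = fluorescence slope after compound addition differing from the mean of all screened samples at 99.7% confidence, in either direction; inactive = the rest.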

A short description of assay [1]: inhibitors of TNFa-induced NFkB p65 translocation, primary screen, imaging, HUVEC, MLSMR starter and 10KST1 sets (AID 438;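 active = inhibition above 20% together with a positive visual image hit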;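 also: compound added about 3h40 before a 20 min TNFalpha stimulation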;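 as to inhibition: signal is the nuclear over cytoplasmic p65 intensity ratio per well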). Conditions: HUVEC TNFa-induced p65 nuclear translocation; cell count: measured here: nuclei count (cytotoxicity indicator), at 2.08 µM; inhibition: at 2 µM, stronger effect = higher value, 0% TNFa-plus-vehicle, 100% no-TNFa wells.
Assay [2] can be described thus: reduction of polyQ htt aggregates in cells – imaging, exon1htt(103Q)mCFP cells, high-content imaging, primary screen (AID 483;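 active = visual image review flags a hit and inhibition of aggregation exceeds 20%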;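 also: compound exposure lasted 3 days before fixation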;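 as to nuclei count: percent of the per-plate median nuclei count of sample wells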). The note with it: exon1htt(103Q)mCFP cell line, aggregate imaging, at 2 µM; inhibition of aggregation: stronger effect = higher value; nuclei count: measured here: cell count, toxicity.
The nature of assay [3]: endothelial E-selectin expression blockers – imaging, HUVEC, immunofluorescence, MLSMR starter and 10KST1 sets, primary screen (AID 487;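 active = visually confirmed hit in the image check and inhibition above 20%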;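 as to inhibition: signal is fraction of cell area covered by stained E-selectin grains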;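 as to nuclei count: 100% = median nuclei count of all wells on the same plate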). The note with it: HUVEC TNFalpha-induced E-selectin immunofluorescence imaging, at 2 µM; inhibition: stronger effect = higher value; nuclei count: measured here: cell number, toxicity.
Assay [4] has as its target Voltage-gated potassium channel subunit beta-2 (Rattus norvegicus) (UniProt P62483). Description: inhibitors of rat Kvbeta2 reductase activity – biochemical, NADPH fluorescence, primary screen (AID 622;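 active = fluorescence slope higher than the sample average by over 3 SD, cut at about -0.22 in these data, passing the limit was not always enough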;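 also: slope of raw intensity against log time taken from 70 to 1610 s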). The note with it: recombinant KvBeta, 4-cyanobenzaldehyde reduction, at 10 µM, stronger effect = higher value.
The target is the same in assay [5]. Description: enhancers of rat Kvbeta2 NADPH turnover – biochemical, NADPH fluorescence, primary screen (AID 623;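 active = NADPH fluorescence slope more negative than the mean of all samples by about 3 SD, 99.7% confidence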;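 also: fluorescence intensity change per second fitted from 20 to 320 s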). Conditions: Recombinant KvBeta, NADPH fluorescence decrease slope, 10 min; at 10 µM; stronger effect = lower value.
For assay [6], the target named is Alpha-2C adrenergic receptor (Homo sapiens) (UniProt P18825). Description: compounds altering alpha2C-coupled GIRK flux – cell-based, HEK293 alpha2C/GIRK1/2, thallium flux, primary screen (AID 624).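 Also: slope of fluorescence ratio to pre-addition baseline per second over 15 to 24 s.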 The note with it: thallium flux BTC fluorescence, at 10 µM, actives lie on both sides.
Assay [7] in a line: blockers of RIG-like receptor reporter activation – cell-based, Sendai virus stimulus, luciferase, 10K MLSCN set, TLR/RLR signaling modifier project, primary screen (AID 602276;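 active = inhibition at or above 50% at 10 µM; inactive = inhibition below 50%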;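 also: firefly luciferase from ISG56 promoter only with Renilla not read in this screen; 0% = Sendai virus plus DMSO and 100% = medium plus DMSO without virus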). The note with it: HEK293 RL24 IRF3 luciferase reporter, at 10 µM, stronger effect = higher value.
Assay [8] in a line: TLR3 IRF3 reporter activation blockers – cell-based, poly I:C stimulus, luciferase, 10K MLSCN set, primary screen (AID 602277;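 active = inhibition of the reporter signal at or above 50%; inactive = inhibition below 50%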). Conditions: HEK293-TLR3 RL24 IRF3 luciferase reporter, at 10 µM, stronger effect = higher value. On the technique in general: In a reporter assay the amount or activity of a reporter protein is the signal.

Voltage-gated potassium channel subunit beta-2 (Rattus norvegicus), sequence (P62483 whole entry, looked up): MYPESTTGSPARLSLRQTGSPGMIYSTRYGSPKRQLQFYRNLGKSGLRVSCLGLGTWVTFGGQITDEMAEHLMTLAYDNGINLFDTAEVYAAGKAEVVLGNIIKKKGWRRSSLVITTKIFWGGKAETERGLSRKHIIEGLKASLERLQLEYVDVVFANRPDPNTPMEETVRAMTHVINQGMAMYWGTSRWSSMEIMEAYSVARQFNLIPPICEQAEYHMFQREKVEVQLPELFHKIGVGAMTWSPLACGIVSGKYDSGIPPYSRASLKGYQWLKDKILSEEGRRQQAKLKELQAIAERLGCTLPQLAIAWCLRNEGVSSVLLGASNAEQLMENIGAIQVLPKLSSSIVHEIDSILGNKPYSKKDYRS
Alpha-2C adrenergic receptor (Homo sapiens), sequence (P18825 whole entry, looked up): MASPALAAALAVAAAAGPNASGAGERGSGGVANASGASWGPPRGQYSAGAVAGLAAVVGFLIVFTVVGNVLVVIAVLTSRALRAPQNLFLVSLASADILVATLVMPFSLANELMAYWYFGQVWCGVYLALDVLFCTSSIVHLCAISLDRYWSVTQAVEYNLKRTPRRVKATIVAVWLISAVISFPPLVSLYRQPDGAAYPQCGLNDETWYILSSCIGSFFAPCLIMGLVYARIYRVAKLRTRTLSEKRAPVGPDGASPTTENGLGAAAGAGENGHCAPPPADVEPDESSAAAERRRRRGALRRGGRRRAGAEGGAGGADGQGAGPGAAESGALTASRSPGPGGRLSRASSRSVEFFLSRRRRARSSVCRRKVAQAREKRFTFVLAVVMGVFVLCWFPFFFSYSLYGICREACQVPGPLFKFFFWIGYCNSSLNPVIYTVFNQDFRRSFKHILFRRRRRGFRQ

For `O=C(Cn1nc(Cc2cccnc2)c2ccccc2c1=O)NCC1CCCO1` (centres undefined), in assay [1], the cell count was determined as 461. In addition, the inhibition in assay [1] was 6.1% (inactive); in assay [3] it was -96.1% (inactive); in assay [7] it was 11.5% (inactive); in assay [8], 29.9% (inactive). Moreover, the inhibition of aggregation in assay [2] was 12.1% (inactive). Further, the nuclei count in assay [2] came to 69.2%; in assay [3] it was 115%. Also, in assay [4], the fluorescence slope was -0.553 (inactive). For the same compound, in assay [5], the NADPH fluorescence slope was -2.6e-06 (inactive). In addition, the slope in assay [6] was 0.00713 (inactive).

As for `O=c1c2ccccc2nc(SCc2nnc(-c3ccccc3Br)o2)n1-c1ccccc1`, the cell count in assay [1] was 379. The inhibition in assay [1] is 2.9% (inactive); in assay [3], -18.3% (inactive); in assay [7], 0.607% (inactive); in assay [8], 1.7% (inactive). Also, in assay [2], the inhibition of aggregation was 5.3% (inactive). In addition, the nuclei count in assay [2] amounted to 63.9%; in assay [3] it was 104%. The fluorescence slope in assay [4] is -0.573 (inactive). Moreover, the NADPH fluorescence slope in assay [5] is -4.9e-05 (inactive). In assay [6], the slope is 0.00444 (inactive).

For the compound `COc1ccc(C(=O)N2CCSC2=S)cc1OC`, the cell count in assay [1] stood at 677. In addition, the inhibition in assay [1] was -19.3% (inactive); in assay [3] it was 55.8% (inactive); in assay [7] it was 4.55% (inactive); in assay [8], 15% (inactive). Moreover, in assay [2], the inhibition of aggregation was -13.4% (inactive). In addition, the figures for the nuclei count in assay [2] and in assay [3] were 97.5% and 82.9%, respectively. For the same compound, in assay [4], the fluorescence slope was -0.457 (inactive). For the same compound, the NADPH fluorescence slope in assay [5] is -2.6e-05 (inactive). Also, the slope in assay [6] is 0.00338 (inactive).

As for `O=C(NC1CCCc2ccccc21)C1CCN(c2nnc(-n3cccc3)s2)CC1` (centres undefined), the cell count in assay [1] was 686. Further, the inhibition in assay [1] was -6% (inactive); in assay [3] it was -65.3% (inactive); in assay [7], 7.01% (inactive); in assay [8], 18.7% (inactive). Moreover, the inhibition of aggregation in assay [2] was -12.1% (inactive). Also, the nuclei count in assay [2] was found to be 116%; in assay [3], 114%. Besides, the fluorescence slope in assay [4] was -0.583 (inactive). Besides, the NADPH fluorescence slope in assay [5] was -3e-05 (inactive). For the same compound, the slope in assay [6] was 0.00726 (inactive).

Take `COc1ccccc1OCCSc1nc2ccccc2c(=O)[nH]1`: in assay [1], the cell count was 361. The inhibition in assay [1] was 3.5% (inactive); in assay [3] it was -49.6% (inactive); in assay [7] it was -4.62% (inactive); in assay [8] it was -5.54% (inactive). The inhibition of aggregation in assay [2] is -4.7% (inactive). In addition, the nuclei count in assay [2] amounted to 89.3%; in assay [3] it was 86.8%. Besides, the fluorescence slope in assay [4] is -0.35 (inactive). In assay [5], the NADPH fluorescence slope is -5.3e-05 (inactive). The slope in assay [6] is 0.00628 (inactive).

For the compound `CCCC1(CCC)NC(=O)NC1=O`, the cell count in assay [1] was 548. In addition, the inhibition was -3.3% (inactive) in assay [1], -34.4% (inactive) in assay [3], 6.49% (inactive) in assay [7] and 14.1% (inactive) in assay [8]. Besides, the inhibition of aggregation in assay [2] was -41.1% (inactive). Also, the nuclei count came to 65.5% in assay [2] and 107% in assay [3]. In addition, the fluorescence slope in assay [4] is -0.491 (inactive). Further, in assay [5], the NADPH fluorescence slope is -4.7e-05 (inactive). For the same compound, in assay [6], the slope is 0.00587 (inactive).

`O=C(CN1C(=O)C2C3C=CC(C3)C2C1=O)NCc1ccc2c(c1)OCO2` (centres undefined): the cell count in assay [1] was found to be 421. Moreover, the inhibition in assay [1] was 7.5% (inactive); in assay [3], -109% (inactive); in assay [7] it was -4.21% (inactive); in assay [8], 6.98% (inactive). Moreover, the inhibition of aggregation in assay [2] was 8.3% (inactive). In addition, the nuclei count in assay [2] came to 102%; in assay [3], 104%. Also, the fluorescence slope in assay [4] is -0.601 (inactive). Besides, the NADPH fluorescence slope in assay [5] is 1.2e-05 (inactive). Moreover, in assay [6], the slope was 0.00636 (inactive).

In the case of `CCn1cc(S(=O)(=O)CC(=O)Nc2ccc(OC)cc2)c2ccccc21`, the cell count in assay [1] amounted to 624. In addition, the inhibition in assay [1] is -2.4% (inactive); in assay [3], -16.8% (inactive); in assay [7] it was 7.03% (inactive); in assay [8], 16.6% (inactive). Moreover, in assay [2], the inhibition of aggregation was 7% (inactive). Also, the nuclei count came out at 82.1% in assay [2] and 115% in assay [3]. Moreover, the fluorescence slope in assay [4] was -0.528 (inactive). The NADPH fluorescence slope in assay [5] is -4.7e-05 (inactive). The slope in assay [6] is 0.00751 (inactive).

As for `Cc1ccc(-n2c(Cn3cnc4ccccc43)nnc2SCC(=O)O)cc1`, the cell count in assay [1] was 610. In addition, the inhibition was -9.8% (inactive) in assay [1], -26.2% (inactive) in assay [3], 15.2% (inactive) in assay [7] and 21.8% (inactive) in assay [8]. Moreover, the inhibition of aggregation in assay [2] is -19.4% (inactive). For the same compound, the nuclei count in assay [2] was determined as 108%; in assay [3], 110%. The fluorescence slope in assay [4] is -0.437 (inactive). Besides, the NADPH fluorescence slope in assay [5] was 1.2e-06 (inactive). Also, in assay [6], the slope is 0.00571 (inactive).

The term inhibition denotes the drop in the measured response relative to a control, in per cent.
